# Sampled rows, rich in hits. Any-hit rate of the full collection: about 8.1%.
# ClpP mod – qHTS Assay for Activators of ClpP; ATP-dependent Clp protease proteolytic subunit (Bacillus subtilis (strain 168)), P80244; purified B. subtilis ClpP, FRET peptide cleavage, 20 min; Potency, µM (series often up to 57.5 µM), for inactives: top-dose activity change, negative = active; actives 1.9% (n = 340,000); AID 651965, 2013; active means well fitted falling curve with a large enough effect; inconclusive means small, poorly fitted or top-dose-only effect; inactive means no such curve, though single readings can be large or run the other way; further: the source files actives as falling curves though it sought activators and does not explain the sign; nearly all actives have a fitted effect of over 65% in size
#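 ClpP 10 microg/mL final, pH 8 Tris/KCl buffer with BSA, glycerol, Tween-20; compound pinned in; FRET-FV substrate; RT 20 min; Ex320/Em430; ΔFRET vs ADEP 5.8 microM, DMSO, no enzyme.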
# Sfp PPTase inh – qHTS Assay for Inhibitors of Bacillus subtilis Sfp phosphopantetheinyl transferase (PPTase); AID 1490, 2009; actives 3.5% (n = 310,000); Potency, µM, for inactives: largest response in the series, negative = inhibition, actives largely listed as inhibitors; 4'-phosphopantetheinyl transferase ffp (Bacillus subtilis), Q9F4F7; Biochemical Sfp PPTase activity, qHTS;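 further: the enzyme is Sfp with the accession as filed and its product quenches rhodamine fluorescence; 0% = enzyme reaction without inhibitor and -100% = no enzyme wells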
#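 Fluorescence-quenching assay: 15 nM Sfp-PPTase preincubated 15 min at room temperature with compound, then 5 uM rhodamine-CoA and 12.5 uM BHQ-2-labelled YbbR peptide added. Fluorescence (ex 525/em 598 nm) read at start and after 30 min; difference gives rate.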
# PINK1 modulator – A Quantitative High throughput Screen to Identify Chemical Modulators of PINK1 Expression. PINK1 immunofluorescence, high-content cytometry, 24 h. Potency, µM (top dose mostly 76.6 µM), without a hit: at the top dose activation (PINK1 increase), usual class: activators. actives 0.2% (n = 410,000); active means well fitted activation curve with a large enough effect; inconclusive means small, poorly fitted or top-dose-only effect; cell line not stated here; further: % of control where 0% means no effect; nearly all actives have a fitted effect of over 65% in size
#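 PINK1 protein level read as immunofluorescence by microplate cytometer in a fixed, stained stable cell line after 24 h exposure to five compound concentrations, with CCCP as control.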
# VP16 counter – VP16 counterscreen qHTS for inhibitors of ROR gamma transcriptional activity; Drosophila S2 Gal4-VP16 UAS-luciferase, luminescence, 20 h; Potency, µM (titrated, usually from 53.6 µM), for inactives: at the highest dose activity, negative = inhibition, actives largely listed as inhibitors; actives 3.5% (n = 310,000);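 further: Gal4-VP16 expression switched on by copper sulfate through the metallothionein promoter; on the % scale 0 is the no-effect control and ±100 the full control effect; nearly all actives have a fitted effect of over 50% in size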
# RORgamma inh – qHTS for inhibitors of ROR gamma transcriptional activity; Nuclear receptor ROR-gamma (Mus musculus), P51450; Drosophila S2 Gal4-RORgamma UAS-luciferase reporter, 20 h; Potency, µM (top dose mostly 53.6 µM), without a hit: at the top dose activity change, negative = inhibition, hits mostly inhibitors; actives 5.4% (n = 310,000); AID 2551, 2010; further: on the % scale 0 is the no-effect control and ±100 the full control effect; nearly all actives have a fitted effect of over 60% in size
# Target sequence (P51450 whole entry, looked up, the tested form may be a part): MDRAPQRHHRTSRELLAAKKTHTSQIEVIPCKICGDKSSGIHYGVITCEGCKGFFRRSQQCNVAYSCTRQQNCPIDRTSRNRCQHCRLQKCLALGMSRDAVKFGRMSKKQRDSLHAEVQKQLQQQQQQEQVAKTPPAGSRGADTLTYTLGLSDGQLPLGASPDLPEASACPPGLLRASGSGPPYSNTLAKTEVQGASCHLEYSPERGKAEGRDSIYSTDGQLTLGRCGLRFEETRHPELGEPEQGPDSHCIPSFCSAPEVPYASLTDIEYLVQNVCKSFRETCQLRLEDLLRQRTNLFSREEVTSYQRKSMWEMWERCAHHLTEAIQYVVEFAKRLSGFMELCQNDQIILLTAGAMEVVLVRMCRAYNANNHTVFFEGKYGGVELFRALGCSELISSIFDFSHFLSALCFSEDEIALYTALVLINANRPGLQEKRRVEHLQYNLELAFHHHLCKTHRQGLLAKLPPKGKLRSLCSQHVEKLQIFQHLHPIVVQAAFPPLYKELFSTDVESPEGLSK
#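 Stably transfected Drosophila Schneider cells are the test system, with ROR gamma fused to Gal4 and luciferase under UAS control; luminescence is read after 20 hr of 700 uM copper sulfate induction at ambient temperature.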
# Epigenetic reg – Quantitative High-Throughput Screen for Regulators of Epigenetic Control; murine LDR cells, GFP reporter derepression, 30 h; Potency, µM (highest dose often 53.9 µM), for the others: at the highest dose GFP activation, most hits filed as activators; actives 0.2% (n = 280,000); AID 1865, 2009; further: % of control where 0% means no effect; nearly all actives have a fitted effect of over 60% in size
#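 GFP-positive cell count by laser-scanning cytometry (objects 20–120 um) after 30 h, 37 C compound exposure of murine LDR cells; reporter is CMV-GFP integrated at a silenced locus, inducible by HDAC or DNMT inhibitors.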
# Active calls of the source: *; ? = inconclusive; nt = no result shown; [ ] = dose if it differs, or a comment. Unless noted, the call rests on the fitted dose curve; in most records, active means well fitted curve in the direction sought with a large enough effect; inconclusive means small, poorly fitted or top-dose-only effect, or another doubt; inactive means no such curve, though single readings can be large; an effect the other way counts as inactive or inconclusive. Potency means the concentration at half of the fitted maximal effect.
SMILES,ClpP mod,Sfp PPTase inh,PINK1 modulator,VP16 counter,RORgamma inh,Epigenetic reg
CCCCCCNc1ccc(/C=C/c2ccnc3ccccc23)cc1,-2.2%,nt,7.6%,nt,nt,nt
O=C(Nc1cc(Cl)ccc1-n1cncn1)c1ccco1,-1.2%,nt,-0.6%,nt,nt,nt
COc1cc(OC)cc(C(=O)NC(=S)N(Cc2ccccc2)C(C)C)c1,1.0%,8.2%,5.9%,0.891µM*,0.501µM*,nt
Cc1ccccc1NC(=O)C1c2cccc[n+]2CC(=O)N1c1c(C)cccc1C (stereo unspecified),-5.0%,50.1µM*,1.4%,1.1%,-26.2%,1.8%
C=CCn1c(C)cc(C(=O)COC(=O)[C@@H](NC(=O)c2ccccc2Cl)C(C)C)c1C,2.6%,6.5%,-2.4%,12.6µM*,14.1µM*,1.5%
COc1ccc(CNC(=O)C(Cc2ccccc2)NS(=O)(=O)c2ccc3c(c2)CCN3C(C)=O)cc1 (stereo unspecified),-3.4%,nt,2.1%,nt,nt,5.9%
CCCCC/C=C\C/C=C\C[C@H](O)/C=C/C=C\CCCC(=O)O,nt,9.2%,nt,-4.8%,2.9%,1.1%
CC(C)c1ccc(C(=O)CSc2ncn[nH]2)cc1,-0.6%,56.2µM*,-2.5%[38.3 µM],-2.7%,8.8%,-1.1%
CC(=O)c1c(C)[nH]c(C(=O)OCc2ccc([N+](=O)[O-])cc2)c1C,nt,12.3%,11.3%,-1.6%,?,nt
C[C@@H]1C[C@@H]2OC(=O)[C@]3(C)[C@H]2[C@@H](OC3(C)O)[C@]2(C)C(=O)C=C[C@H]12 (stereo partly specified),?,4.6%,1.8%,-10.0%,14.4%,-3.5%
CCCc1cc(C(N)=O)c(NC(=O)c2cc(C)on2)s1,-3.5%,31.6µM*,-1.8%[38.3 µM],-8.3%,41.5%,-1.0%
CC(C)CC1=C/C(=C/c2ccc(-c3ccccc3)o2)C(=O)O1,25.1µM*,?,-0.9%,5.9%,13.9%,0.1%
O=c1ccc2ccc(Oc3ccc([N+](=O)[O-])cc3[N+](=O)[O-])cc2o1,nt,3.7%,nt,?,10µM*,-1.8%
COc1cc(/C=N/NC(=O)c2ccc3c(c2)OCCO3)cc(Br)c1O,-0.8%,10.4%,2.0%,?,15.8µM*,nt
COc1ccc(-c2nn(-c3ccccc3)cc2/C=N/N=C(N)N)cc1OC,0.3%,50.1µM*,-4.4%,-6.8%,25.1%,-0.9%
Nc1cc([N+](=O)[O-])cc(N)c1N,0.7%,nt,0.7%,nt,nt,nt
Cc1cc(=O)n2c3ccccc3n(CC(O)CN3CCN(CCO)CC3)c2c1C#N (stereo unspecified),nt,10.6%,-0.1%,0.0%,-18.9%,-5.8%
Cc1ncsc1CCOC(=O)c1ccc(N2CCOCC2)c([N+](=O)[O-])c1,1.3%,-11.2%,-1.3%,3.98µM*,?,1.1%
O=C1CSC(=S)N1N=Cc1c[nH]c2ccc(Br)cc12,-1.3%,nt,3.2%,nt,nt,nt
COc1ccc(CCn2cc3c(c2-c2ccccc2Br)c(=O)n(C)c(=O)n3C)cc1OC,-21.1%,nt,-0.8%,nt,nt,-3.0%
Fc1ccc(Nc2ncnc3onc(-c4ccc(Cl)cc4)c23)cc1Cl,?,nt,2.2%,nt,nt,-4.5%
O=C(NNC(=O)c1cccs1)c1ccco1,nt,89.1µM*,-0.1%,-9.4%,-2.5%,-1.7%
CCCOc1ccc(C(=O)Nc2ccc(NC(=O)c3ccccc3)c(C)c2)cc1,13.6%,nt,2.0%,nt,nt,-0.8%
